Source: PubChem BioAssay (NCI)
This is part of a sample that, as a whole, favours compounds with a hit. Of some 83,000 tested, about 20% had one in any assay.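 Plates (96-well) were seeded with cells, treated with compound at one concentration, and incubated for 48 hours before percent growth was determined.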 A number with no mark means an inactive call. Activity calls are given as the source filed them.

system: HCT-15 colon; test: NCI-60 one-dose screen, 48 h (100 = growth as untreated, 0 = no growth, -100 = all killed); conditions: 10 µM unless noted
Description: Growth inhibition of the HCT-15 human tumor cell line is measured as a screen for anti-cancer activity. Cells are grown in 96 well plates and exposed to the test compound for 48 hours. Compounds are tested at a single concentration, which is 10^-5 M for most compounds. The reported endpoint is percent growth (GI% or GIPRCNT), where numbers from 0 - 100% represent growth inhibition, and numbers from -100% - 0 represent cell death. For example, a value of 40 represents 60% growth inhibition. A value of 0 means no net growth occurred over the course of the experiment. A value of -40 indicates 40% of cells at the beginning of the experiment died by the end of the experiment. A value of -100 means all cells are dead at the end of the experiment.
NCI-60 Human Tumor Cell Lines Screen was performed using the standard one-dose NCI protocol, which is described in more detail at https://dtp.cancer.gov/discovery_development/nci-60/default.htm.
Compounds with GIPRCNT values below 10 were considered active. Activity score was based on GIPRCNT using the following formula: […]
Score is 0 for GIPRCNT values of 100 or above, 50 for GIPRCNT values of 0, and 100 for GIPRCNT values of -100.

Structure (SMILES) | growth
Cc1ccc(CNc2ccc3nc(CCC(C)C)[nH]c3c2)cc1 | 79.5%
Clc1c(Cl)[n+](Cc2ccc3ccccc3c2)cn1Cc1ccc2ccccc2c1 | 75.1%
Cc1ccc(C(=O)c2ccc(CC(=O)N=Nc3c(O)[nH]c4ccc(Br)cc34)n2C)cc1 | 96.7%
N#Cc1c(Nc2ccc(N3CCOCC3)cc2)nc(SCC(=O)c2ccc(Br)cc2)nc1-c1ccccc1 | 103%
Nc1[nH]c(=S)nc2oc(-c3ccccc3)c(-c3ccccc3)c12 | 97.3%
CCNc1nc(O)c(/C=C2\C=Nc3ncccc32)s1 | 16%
c1nc2ccc(-c3cc4ccc5[nH]ncc5c4c4c3CCCC4)cc2[nH]1 | 94.8%
CN1CCN(CCCOc2cccc3nc(Nc4ccc(F)c(F)c4)ccc23)CC1 | -79.9% (active)
CNC(=O)c1cc(Oc2cccc3nc(NC(=O)Nc4cc(C(F)(F)F)ccc4Cl)ccc23)ccn1 | 90%
CN1CCN(CC(=O)Nc2ccc3ncnc(Nc4ccc(Oc5cccc(C(F)(F)F)c5)c(Cl)c4)c3c2)CC1 | -12.2% (active)
CCOC(=O)/C=C1\S/C(=N\Nc2cc(=O)[nH]c3ccccc23)N(c2ccccc2)C1=O | 98.7%
C=C1C(=O)O[C@H]2[C@H]1CC/C(COC(=O)/C=C\C(=O)NCc1ccc(Cn3c(=O)sn(CCCCC)c3=O)cc1)=C\CC[C@@]1(C)O[C@@H]21 | 38.8%
CCN1CCN(C(=O)[C@]23CC[C@@H](C)[C@H](C)[C@@H]2C2=CC[C@@H]4[C@@]5(C)C/C(=C/c6cccnc6)C(=O)C(C)(C)[C@@H]5CC[C@@]4(C)[C@]2(C)CC3)CC1 | 15.2%
CCN1C(=O)N(CC)C2C1NC(=S)N2/N=C/c1ccc(OC)cc1 (stereo not given) | 33.2%
O=c1c2ccccc2c(=O)c2c1sc1c(=O)c3ccc(O)cc3c(=O)c12 | -65.4% (active)
COc1ccc(C(=O)Cn2c(C(=O)c3ccc(Cl)cc3)nc3ccccc32)cc1 | 33.6%
CC(C)(C)n1cc(-c2ccnc(NCCCNS(=O)(=O)c3ccc(C(F)(F)F)cc3)c2)c(-c2cccc(F)c2)n1 | 37.7%
CN(C)c1ccc(/C=C(\C#N)c2cc3ccccc3[nH]2)cc1 | 23.6%
Nc1[nH]n2cc(-c3ccc(F)cc3)nc2c1N=Nc1ccc(S(N)(=O)=O)cc1 | 60.4%
COc1ccc2c(c1)c(-c1nc(-c3c[nH]c4ncccc34)cs1)cn2CCO | 32%

Structure (SMILES) | growth
O=C(O)c1ccc(-c2ccc(/C=N/Nc3nc(Nc4ccccc4)nc(N4CCCCC4)n3)o2)cc1 | 55.3%
N[C@H]1CCC[C@@H]1NCCCCN1C(=O)c2cccc3cc([N+](=O)[O-])cc(c23)C1=O | 63.5%
O=C1NC(=O)/C(=C/c2c(-c3ccccc3)nc3sc(COc4ccccc4)nn23)S1 | 97.2%
Cc1nnc(-c2ccc3c(c2)nc(/C=C/c2ccccc2)n3C2CCCCC2)o1 | 49.4%
COc1cc2nc3sc(C(=O)Nc4ccc(C(=O)OC(C)C)cc4)c(C(=O)Nc4ccc(Cl)cc4C)n3c(=O)c2cc1OC | 93.7%
Cc1cc2c(cc1C)N(C(=O)CCl)CC(=O)N2 | 7.57% (active)
CCOC(=O)CC1CSC(Nc2ccccc2)=N1 (stereo not given) | 107%
CCOC(=O)C#Cc1c(C(=O)OCC)nnn1Cc1ccc(C(F)(F)F)cc1 | -16.9% (active)
CN(Cc1cc(Br)cc(Br)c1O)Cc1cc(Br)cc(Br)c1O | 22.2%
C=C(C)[C@@H]1CC[C@]2(COC(C)=O)CC[C@]3(C)[C@H](CC[C@@H]4[C@@]5(C)CCCN(C(C)=O)C(C)(C)[C@@H]5CC[C@]43C)[C@@H]12 | 0.472% (active)
C=C(C)[C@@H]1CCC[C@]2(C(=O)N3CCN(C)CC3)CC[C@]3(C)[C@@H](CC[C@@H]4[C@@]5(C)CC/C(=N\NC(=O)c6ccncc6)C(C)(C)[C@@H]5CC[C@]43C)[C@@H]12 | 92.1%
O=C(O)COc1ccc(Cl)c(Cl)c1 | 111%
NS(=O)(=O)c1ccc(-c2cc(-c3nnc(SCC(=O)Nc4ccc(C(=O)/C=C/c5ccc(Cl)cc5)cc4)n3-c3ccccc3)c3ccccc3n2)cc1 | 94.7%
O=C(CCCCCCN1CC(=O)N2[C@H](c3ccc(Cl)cc3)c3[nH]c4ccccc4c3C[C@@H]2C1=O)NO | 109%
COc1ccc(Oc2nc(Nc3ccc(N4CCOCC4)cc3)ncc2NC(=O)Nc2cc(OC)cc(OC)c2)cc1 | 82.9%
Cc1ccc(C2CC(c3nc(-c4ccc(Cl)cc4)oc3C)=NN2C(=O)c2ccncc2)cc1 (stereo not given) | 83.7%
N=C(N)c1ccc(-c2ccc(-c3cc(Cl)cc(Cl)c3)s2)nc1 | -7.35% (active)
CCN1C(=O)N(CC)C2C1NN=c1s/c(=C\c3cnc(C)n3C)c(=O)n12 (stereo not given) | 27.7%
CCN(CC)CCCOc1ccc2ncnc(Nc3ccc(Oc4cccc(C(F)(F)F)c4)c(Cl)c3)c2c1 | -33.6% (active)
COc1cccc(/C=C/C(=O)c2cc3c(N)c(C(=O)Nc4cccc5ccccc45)sc3nc2C)c1 | -23.1% (active)
